# According to the supplement of paper PMC6411743:
# ± gives the standard deviation of the averaged measurements. About 6,500 targets were measured; listed, in parts, are those with the largest changes and a random draw of the rest.
# Compound: Nc1ncnc2c1ncn2[C@@H]1O[C@H](COP(=O)(O)OP(=O)(O)OP(=O)(O)O)[C@@H](O)[C@H]1O [adenosine triphosphate]
# Experiment: NP40-soluble protein abundance relative to vehicle (solubility fold change) (ratio); higher = more soluble protein in presence of ATP
# In short: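 Jurkat crude lysate prepared with a Dounce homogeniser was treated at eight concentrations spanning 0.1 to 10 mM, 10 min at room temperature then 3 min at 37 °C. Solubilisation with 0.8% NP40 and benzonase and ultracentrifugation preceded TMT labelling of the supernatant for LC-MS/MS. Fold change against the detergent-processed vehicle was determined per replicate from vsn-normalised intensities, across three independent experiments.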
# Sequence of UniProt Q9NZ72 (Q9NZ72 whole entry, one chain of several): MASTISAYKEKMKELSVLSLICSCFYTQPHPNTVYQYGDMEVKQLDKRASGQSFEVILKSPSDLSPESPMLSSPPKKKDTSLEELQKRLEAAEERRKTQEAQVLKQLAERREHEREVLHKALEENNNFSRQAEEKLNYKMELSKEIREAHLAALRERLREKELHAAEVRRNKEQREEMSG
# Sequence of UniProt Q9UI95 (Q9UI95 whole entry, one chain of several): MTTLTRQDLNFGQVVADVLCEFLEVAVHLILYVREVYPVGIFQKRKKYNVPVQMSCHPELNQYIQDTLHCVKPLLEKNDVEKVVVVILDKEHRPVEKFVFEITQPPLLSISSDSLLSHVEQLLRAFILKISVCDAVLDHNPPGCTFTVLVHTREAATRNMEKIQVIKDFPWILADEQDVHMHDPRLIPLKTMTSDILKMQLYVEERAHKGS
# Sequence of UniProt Q8NI36 (Q8NI36 whole entry, one chain of several): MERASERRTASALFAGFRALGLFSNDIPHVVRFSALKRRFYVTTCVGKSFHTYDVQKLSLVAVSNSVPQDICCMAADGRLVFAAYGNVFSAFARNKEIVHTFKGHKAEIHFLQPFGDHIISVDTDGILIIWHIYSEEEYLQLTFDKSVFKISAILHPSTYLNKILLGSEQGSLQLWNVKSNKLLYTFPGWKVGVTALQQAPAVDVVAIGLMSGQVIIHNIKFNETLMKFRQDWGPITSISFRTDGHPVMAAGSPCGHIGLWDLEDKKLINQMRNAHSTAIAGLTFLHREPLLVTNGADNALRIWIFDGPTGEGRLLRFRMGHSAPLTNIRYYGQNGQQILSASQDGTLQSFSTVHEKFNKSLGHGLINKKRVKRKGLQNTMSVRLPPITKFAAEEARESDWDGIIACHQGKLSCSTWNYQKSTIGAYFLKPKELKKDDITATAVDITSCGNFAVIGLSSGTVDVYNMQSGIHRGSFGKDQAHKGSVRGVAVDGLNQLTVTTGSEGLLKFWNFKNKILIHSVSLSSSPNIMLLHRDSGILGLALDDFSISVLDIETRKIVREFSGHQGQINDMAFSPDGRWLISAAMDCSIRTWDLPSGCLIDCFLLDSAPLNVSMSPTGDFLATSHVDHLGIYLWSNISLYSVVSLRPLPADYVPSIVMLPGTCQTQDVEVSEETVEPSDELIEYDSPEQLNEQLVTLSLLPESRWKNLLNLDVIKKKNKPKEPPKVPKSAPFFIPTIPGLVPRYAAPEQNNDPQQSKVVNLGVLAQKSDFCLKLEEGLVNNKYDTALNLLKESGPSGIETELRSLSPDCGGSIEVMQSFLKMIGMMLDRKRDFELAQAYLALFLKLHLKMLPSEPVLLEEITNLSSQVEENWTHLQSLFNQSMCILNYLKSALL
# Sequence of UniProt Q8WV92 (Q8WV92 whole entry, one chain of several): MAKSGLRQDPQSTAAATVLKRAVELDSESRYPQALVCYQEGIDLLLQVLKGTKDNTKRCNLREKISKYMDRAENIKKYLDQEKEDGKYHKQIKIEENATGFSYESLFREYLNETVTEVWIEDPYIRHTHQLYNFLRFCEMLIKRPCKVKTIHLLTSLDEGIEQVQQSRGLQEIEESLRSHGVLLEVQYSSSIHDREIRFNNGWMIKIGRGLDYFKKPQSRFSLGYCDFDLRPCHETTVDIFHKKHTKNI
# Sequence of UniProt Q9H2U1 (Q9H2U1 whole entry, one chain of several): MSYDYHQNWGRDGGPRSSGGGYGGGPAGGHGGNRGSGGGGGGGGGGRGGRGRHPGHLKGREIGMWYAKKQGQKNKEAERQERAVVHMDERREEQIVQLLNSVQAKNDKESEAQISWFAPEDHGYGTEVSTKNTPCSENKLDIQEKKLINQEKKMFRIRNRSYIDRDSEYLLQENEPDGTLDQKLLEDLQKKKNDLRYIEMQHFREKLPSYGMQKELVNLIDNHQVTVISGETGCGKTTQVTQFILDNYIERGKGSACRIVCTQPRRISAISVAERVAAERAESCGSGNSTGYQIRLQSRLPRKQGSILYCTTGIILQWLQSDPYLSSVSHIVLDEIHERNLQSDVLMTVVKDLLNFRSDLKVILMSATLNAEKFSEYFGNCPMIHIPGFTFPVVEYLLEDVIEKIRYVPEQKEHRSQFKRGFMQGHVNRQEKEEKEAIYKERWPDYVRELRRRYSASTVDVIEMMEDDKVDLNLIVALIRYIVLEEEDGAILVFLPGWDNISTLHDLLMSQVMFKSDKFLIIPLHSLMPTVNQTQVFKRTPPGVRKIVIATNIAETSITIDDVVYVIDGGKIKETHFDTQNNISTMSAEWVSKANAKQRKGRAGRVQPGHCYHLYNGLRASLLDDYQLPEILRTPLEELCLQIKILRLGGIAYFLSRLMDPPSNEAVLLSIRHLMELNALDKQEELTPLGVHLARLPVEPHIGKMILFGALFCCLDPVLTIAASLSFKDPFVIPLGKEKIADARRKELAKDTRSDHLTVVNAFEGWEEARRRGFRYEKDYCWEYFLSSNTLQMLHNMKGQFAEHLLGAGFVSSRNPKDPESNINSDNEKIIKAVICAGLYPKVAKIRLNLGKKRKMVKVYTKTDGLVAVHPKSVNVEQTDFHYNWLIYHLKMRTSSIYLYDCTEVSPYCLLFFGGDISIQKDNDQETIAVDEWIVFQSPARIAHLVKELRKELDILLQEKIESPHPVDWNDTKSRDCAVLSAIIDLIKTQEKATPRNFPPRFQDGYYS
# Sequence of UniProt O43913 (O43913 whole entry, one chain of several): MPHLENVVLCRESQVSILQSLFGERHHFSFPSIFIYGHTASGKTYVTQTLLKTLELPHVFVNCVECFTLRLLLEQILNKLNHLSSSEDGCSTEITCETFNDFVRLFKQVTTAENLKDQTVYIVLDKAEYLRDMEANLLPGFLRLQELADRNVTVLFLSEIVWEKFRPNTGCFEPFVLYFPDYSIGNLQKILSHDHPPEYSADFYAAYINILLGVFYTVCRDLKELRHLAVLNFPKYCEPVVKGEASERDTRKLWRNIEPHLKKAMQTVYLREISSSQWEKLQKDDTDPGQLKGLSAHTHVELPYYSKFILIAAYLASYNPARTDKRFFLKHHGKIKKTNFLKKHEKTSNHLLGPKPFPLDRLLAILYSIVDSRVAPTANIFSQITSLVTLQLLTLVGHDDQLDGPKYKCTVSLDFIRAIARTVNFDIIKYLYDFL
# Sequence of UniProt P55786 (P55786 whole entry, one chain of several): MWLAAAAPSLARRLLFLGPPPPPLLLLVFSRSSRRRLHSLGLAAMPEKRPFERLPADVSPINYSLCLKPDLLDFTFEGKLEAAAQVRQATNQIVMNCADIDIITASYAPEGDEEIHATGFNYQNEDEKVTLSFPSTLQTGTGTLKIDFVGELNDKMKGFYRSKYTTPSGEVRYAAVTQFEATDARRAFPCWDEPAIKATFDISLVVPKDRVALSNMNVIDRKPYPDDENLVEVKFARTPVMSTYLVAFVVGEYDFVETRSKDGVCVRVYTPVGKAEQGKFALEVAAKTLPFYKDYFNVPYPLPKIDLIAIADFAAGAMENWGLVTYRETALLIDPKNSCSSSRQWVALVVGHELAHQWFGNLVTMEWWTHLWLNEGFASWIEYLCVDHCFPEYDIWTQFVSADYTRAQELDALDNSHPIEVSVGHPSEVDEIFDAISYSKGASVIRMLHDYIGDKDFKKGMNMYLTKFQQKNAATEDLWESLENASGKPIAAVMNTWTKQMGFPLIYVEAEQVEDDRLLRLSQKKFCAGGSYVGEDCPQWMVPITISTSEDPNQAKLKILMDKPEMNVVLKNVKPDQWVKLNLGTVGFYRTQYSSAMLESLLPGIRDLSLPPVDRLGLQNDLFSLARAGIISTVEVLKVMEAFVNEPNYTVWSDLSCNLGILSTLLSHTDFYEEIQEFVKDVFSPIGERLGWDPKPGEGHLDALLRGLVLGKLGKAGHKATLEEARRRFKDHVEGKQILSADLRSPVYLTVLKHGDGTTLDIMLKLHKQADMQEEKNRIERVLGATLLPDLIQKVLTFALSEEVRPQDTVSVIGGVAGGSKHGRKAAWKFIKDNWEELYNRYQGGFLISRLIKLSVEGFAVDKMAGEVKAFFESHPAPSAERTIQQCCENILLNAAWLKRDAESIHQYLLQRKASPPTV
# Sequence of UniProt O75832 (O75832 whole entry, one chain of several): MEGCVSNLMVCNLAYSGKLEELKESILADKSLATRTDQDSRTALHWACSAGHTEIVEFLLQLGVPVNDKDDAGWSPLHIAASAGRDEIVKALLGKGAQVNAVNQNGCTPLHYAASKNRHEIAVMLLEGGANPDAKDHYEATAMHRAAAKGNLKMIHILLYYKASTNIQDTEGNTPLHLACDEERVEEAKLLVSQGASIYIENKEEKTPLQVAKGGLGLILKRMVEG
# Sequence of UniProt Q9BZG8 (Q9BZG8 whole entry, one chain of several): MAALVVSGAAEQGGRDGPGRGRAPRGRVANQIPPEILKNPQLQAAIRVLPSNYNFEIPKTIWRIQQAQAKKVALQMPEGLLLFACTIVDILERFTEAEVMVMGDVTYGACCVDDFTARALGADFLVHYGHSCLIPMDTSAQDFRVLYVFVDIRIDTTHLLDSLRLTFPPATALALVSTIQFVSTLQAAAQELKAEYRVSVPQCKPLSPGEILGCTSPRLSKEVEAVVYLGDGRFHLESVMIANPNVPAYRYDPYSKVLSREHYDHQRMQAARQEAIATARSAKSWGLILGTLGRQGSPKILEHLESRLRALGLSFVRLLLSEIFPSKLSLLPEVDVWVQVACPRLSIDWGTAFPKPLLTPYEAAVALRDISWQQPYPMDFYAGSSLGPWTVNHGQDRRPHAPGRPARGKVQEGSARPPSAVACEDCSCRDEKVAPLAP
# Sequence of UniProt P56556 (P56556 whole entry, one chain of several): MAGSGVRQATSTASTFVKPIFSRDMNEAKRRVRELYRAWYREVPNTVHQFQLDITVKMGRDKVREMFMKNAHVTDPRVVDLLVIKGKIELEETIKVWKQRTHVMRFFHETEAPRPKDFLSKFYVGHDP
# Sequence of UniProt Q07955 (Q07955 whole entry, one chain of several): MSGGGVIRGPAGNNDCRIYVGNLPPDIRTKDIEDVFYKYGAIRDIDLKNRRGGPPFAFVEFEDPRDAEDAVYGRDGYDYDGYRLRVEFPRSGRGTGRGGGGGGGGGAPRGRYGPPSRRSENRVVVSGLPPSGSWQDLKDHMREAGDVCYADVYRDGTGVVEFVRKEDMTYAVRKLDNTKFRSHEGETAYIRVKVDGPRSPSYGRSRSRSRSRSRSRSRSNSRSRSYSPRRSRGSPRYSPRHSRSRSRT
Target,NP40-soluble protein abundance (concentration: 1mM),NP40-soluble protein abundance (concentration: 2mM),NP40-soluble protein abundance (concentration: 4mM),NP40-soluble protein abundance (concentration: 6mM),NP40-soluble protein abundance (concentration: 8mM),NP40-soluble protein abundance (concentration: 10mM)
G5E9W3|Q9UKF6 (UniProt Q9UKF6),1.09 ± 0.073,1.1 ± 0.029,1.14 ± 0.025,1.11 ± 0.048,1.14 ± 0.029,1.18 ± 0.052
H3BTR4|Q96BT3 (UniProt Q96BT3),1.32 ± 0.023,1.41 ± 0.13,1.52 ± 0.21,1.72 ± 0.23,1.68 ± 0.17,1.87 ± 0.17
UniProt E9PSI1,0.9713 ± 0.0047,0.986 ± 0.015,0.981 ± 0.015,0.939 ± 0.037,0.958 ± 0.044,0.96 ± 0.04
A0A0C4DGS0|P56556 (UniProt P56556),0.969 ± 0.066,0.922 ± 0.055,0.901 ± 0.046,0.875 ± 0.066,0.926 ± 0.053,0.909 ± 0.031
A0A0J9YW36|Q9NZ72|Q9NZ72-2 (UniProt Q9NZ72),1.03 ± 0.25,1.21 ± 0.52,0.979 ± 0.12,1.18 ± 0.36,0.945 ± 0.1,0.863 ± 0.05
B1AK44|Q9UI95 (UniProt Q9UI95),0.999 ± 0.022,0.937 ± 0.037,0.978 ± 0.024,1.01 ± 0.087,1.05 ± 0.086,0.993 ± 0.059
H7C3Q6|Q8WV92|B8ZZL5 (UniProt Q8WV92),1.85 ± 0.55,1.9 ± 0.66,1.92 ± 0.67,1.9 ± 0.76,1.97 ± 0.67,1.94 ± 0.67
E9PJA7|Q9NYF8|Q9NYF8-2|Q9NYF8-3 (UniProt Q9NYF8),1.31 ± 0.092,1.41 ± 0.056,1.54 ± 0.086,1.7 ± 0.11,1.65 ± 0.07,1.7 ± 0.06
F5GWN5|O00750 (UniProt O00750),0.994 ± 0.022,1.03 ± 0.025,1.05 ± 0.013,1.02 ± 0.039,1.03 ± 0.028,1.03 ± 0.051
B1AJY7|O75832 (UniProt O75832),1 ± 0.082,0.973 ± 0.031,0.955 ± 0.065,0.977 ± 0.076,0.947 ± 0.056,0.863 ± 0.043
J3KTE4|J3QR09|P84098 (UniProt P84098),1.01 ± 0.053,1 ± 0.027,0.968 ± 0.07,0.966 ± 0.043,0.908 ± 0.057,1.05 ± 0.094
A0A0A0MTB8|Q8NI36 (UniProt Q8NI36),1.21 ± 0.057,1.37 ± 0.057,1.68 ± 0.13,1.86 ± 0.23,2.12 ± 0.14,2.17 ± 0.17
E9PLK3|P55786 (UniProt P55786),1.02 ± 0.12,0.997 ± 0.09,0.976 ± 0.065,0.927 ± 0.13,0.999 ± 0.073,0.974 ± 0.057
G3V0H0|O43913|O43913-2 (UniProt O43913),1.03 ± 0.12,1.01 ± 0.097,1.02 ± 0.08,1 ± 0.13,1.08 ± 0.078,1.02 ± 0.061
I3L1H5|Q9BZG8 (UniProt Q9BZG8),0.984 ± 0.17,1.03 ± 0.12,0.987 ± 0.16,0.898 ± 0.12,0.987 ± 0.16,0.917 ± 0.13
E9PHG5|Q6UW02 (UniProt Q6UW02),1.11 ± 0.13,1.02 ± 0.16,1.04 ± 0.13,1.02 ± 0.17,1.02 ± 0.1,0.993 ± 0.086
SPTLC1 (UniProt O15269),0.993 ± 0.026,0.998 ± 0.032,0.997 ± 0.027,0.93 ± 0.096,0.998 ± 0.024,1 ± 0.049
H7C5F5|Q9H2U1|Q9H2U1-2 (UniProt Q9H2U1),0.963 ± 0.068,0.979 ± 0.08,0.987 ± 0.073,1.01 ± 0.1,1.03 ± 0.088,1.02 ± 0.1
J3KTL2|Q07955 (UniProt Q07955),1.41 ± 0.16,1.53 ± 0.14,1.7 ± 0.11,1.93 ± 0.19,1.89 ± 0.097,1.98 ± 0.093
